Source: PubChem BioAssay AID1159580 (chemical genetic matrix, 2015)
Hit rate of the full screen: of about 5,500 compounds, about 2,000 (36%) were called active. Another 18% or so got no clear call; they are omitted. Rule as the data show it: active = normalized growth mostly below about 0.91 (no sharp cut-off); inconclusive = no clear call, values can overlap the other calls; inactive = mostly above about 0.92. Some of the results follow.

Experiment: chemical genetic growth profiling, strain panel (AID 1159580);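 also: tested at 20 µM; growth read once vehicle control cultures reached saturation at 30 °C; 1 = growth at the plate median or of vehicle wells; lower values mean less growth of the strain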
Conditions: growth OD

Measured: normalized growth

CN(C)C1C(=O)C(C(N)=O)=C(O)C2(O)C(=O)C3=C(O)c4c(O)ccc(Cl)c4C(C)(O)C3CC12 (stereo unspecified)
inactive: S. cerevisiae deletion strains, locus YAL013W, strain DEP1, stronger effect = lower value 1 | S. cerevisiae deletion strains, locus YBR021W, strain FUR4, stronger effect = lower value 0.979 | S. cerevisiae deletion strains, locus YBR229C, strain ROT2, stronger effect = lower value 0.991 | S. cerevisiae deletion strains, locus YCL029C, strain bik1, stronger effect = lower value 0.975 | S. cerevisiae deletion strains, locus YDL035C, strain GPR1, stronger effect = lower value 1.01 | S. cerevisiae deletion strains, locus YDL074C, strain BRE1, stronger effect = lower value 1.06 | S. cerevisiae deletion strains, locus YDL101C, strain DUN1, stronger effect = lower value 0.995 | S. cerevisiae deletion strains, locus YDL134C, strain PPH21, stronger effect = lower value 0.992 | S. cerevisiae deletion strains, locus YDL185W, strain tfp1, stronger effect = lower value 0.993 | S. cerevisiae deletion strains, locus YDL192W, strain arf1, stronger effect = lower value 0.99 | S. cerevisiae deletion strains, locus YDR101C, strain arx1, stronger effect = lower value 0.997 | S. cerevisiae deletion strains, locus YDR150W, strain NUM1, stronger effect = lower value 0.992 | S. cerevisiae deletion strains, locus YDR162C, strain NBP2, stronger effect = lower value 1.01 | S. cerevisiae deletion strains, locus YDR318W, strain mcm21, stronger effect = lower value 0.99 | S. cerevisiae deletion strains, locus YDR388W, stronger effect = lower value 0.991 | S. cerevisiae deletion strains, locus YDR502C, strain sam2, stronger effect = lower value 0.993 | S. cerevisiae deletion strains, locus YEL061C, strain CIN8, stronger effect = lower value 0.999 | S. cerevisiae deletion strains, locus YER110C, stronger effect = lower value 0.984 | S. cerevisiae deletion strains, locus YER155C, strain BEM2, stronger effect = lower value 0.997 | S. cerevisiae deletion strains, locus YER167W, strain BCK2, stronger effect = lower value 0.988 | S. cerevisiae deletion strains, locus YGL078C, strain dbp3, stronger effect = lower value 0.99 | S. cerevisiae deletion strains, locus YGL086W, strain mad1, stronger effect = lower value 0.982 | S. cerevisiae deletion strains, locus YGL248W, strain PDE1, stronger effect = lower value 0.985 | S. cerevisiae deletion strains, locus YGR078C, strain PAC10, stronger effect = lower value 1.02 | S. cerevisiae deletion strains, locus YGR135W, strain pre9, stronger effect = lower value 1.01 | S. cerevisiae deletion strains, locus YGR229C, strain SMI1, stronger effect = lower value 1.04 | S. cerevisiae deletion strains, locus YGR252W, strain gcn5, stronger effect = lower value 0.948 | S. cerevisiae deletion strains, locus YHR030C, strain SLT2, stronger effect = lower value 0.99 | S. cerevisiae deletion strains, locus YHR079C, strain IRE1 (second series), stronger effect = lower value 0.979 | S. cerevisiae deletion strains, locus YHR094C, strain hxt1, stronger effect = lower value 0.991 | S. cerevisiae deletion strains, locus YHR129C, strain ARP1, stronger effect = lower value 0.994 | S. cerevisiae deletion strains, locus YHR200W, strain rpn10, stronger effect = lower value 0.98 | S. cerevisiae deletion strains, locus YIL066C, strain RNR3, stronger effect = lower value 0.993 | S. cerevisiae deletion strains, locus YIL073C, strain SPO22, stronger effect = lower value 0.96 | S. cerevisiae deletion strains, locus YIL125W, strain kgd1, stronger effect = lower value 1 | S. cerevisiae deletion strains, locus YIR030C, strain dcg1, stronger effect = lower value 0.986 | S. cerevisiae deletion strains, locus YJL095W, strain BCK1, stronger effect = lower value 1.03 | S. cerevisiae deletion strains, locus YJL134W, strain LCB3, stronger effect = lower value 0.991 | S. cerevisiae deletion strains, locus YJL168C, strain set2, stronger effect = lower value 0.991 | S. cerevisiae deletion strains, locus YJL187C, strain SWE1 (second series), stronger effect = lower value 0.996 | S. cerevisiae deletion strains, locus YJR043C, strain POL32, stronger effect = lower value 0.984 | S. cerevisiae deletion strains, locus YJR075W, strain HOC1, stronger effect = lower value 1.01 | S. cerevisiae deletion strains, locus YKL009W, strain mrt4, stronger effect = lower value 0.964 | S. cerevisiae deletion strains, locus YKL068W, stronger effect = lower value 0.996 | S. cerevisiae deletion strains, locus YKL085W, strain MDH1 (second series), stronger effect = lower value 0.984 | S. cerevisiae deletion strains, locus YKL085W, strain MDH1, stronger effect = lower value 0.984 | S. cerevisiae deletion strains, locus YKL190W, strain CNB1, stronger effect = lower value 1 | S. cerevisiae deletion strains, locus YKR001C, strain vps1, stronger effect = lower value 0.985 | S. cerevisiae deletion strains, locus YLR039C, strain RIC1, stronger effect = lower value 0.964 | S. cerevisiae deletion strains, locus YLR058C, strain SHM2, stronger effect = lower value 0.991 | S. cerevisiae deletion strains, locus YLR102C, strain apc9, stronger effect = lower value 0.985 | S. cerevisiae deletion strains, locus YLR262C, strain YPT6, stronger effect = lower value 0.985 | S. cerevisiae deletion strains, locus YLR268W, strain sec22, stronger effect = lower value 0.999 | S. cerevisiae deletion strains, locus YLR330W, strain CHS5, stronger effect = lower value 0.991 | S. cerevisiae deletion strains, locus YLR342W, strain FKS1 (second series), stronger effect = lower value 0.932 | S. cerevisiae deletion strains, locus YLR371W, strain rom2, stronger effect = lower value 0.979 | S. cerevisiae deletion strains, locus YLR418C, strain cdc73, stronger effect = lower value 1.02 | S. cerevisiae deletion strains, locus YML016C, strain PPZ1, stronger effect = lower value 0.986 | S. cerevisiae deletion strains, locus YML032C, strain rad52, stronger effect = lower value 0.98 | S. cerevisiae deletion strains, locus YML124C, strain tub3, stronger effect = lower value 0.989 | S. cerevisiae deletion strains, locus YMR078C, strain ctf18, stronger effect = lower value 0.983 | S. cerevisiae deletion strains, locus YMR223W, strain ubp8, stronger effect = lower value 0.97 | S. cerevisiae deletion strains, locus YMR263W, strain SAP30, stronger effect = lower value 1.02 | S. cerevisiae deletion strains, locus YMR307W, strain GAS1, stronger effect = lower value 0.937 | S. cerevisiae deletion strains, locus YNL067W, strain RPL9B, stronger effect = lower value 1.03 | S. cerevisiae deletion strains, locus YNL128W, strain TEP1, stronger effect = lower value 1.02 | S. cerevisiae deletion strains, locus YNL153C, strain GIM3, stronger effect = lower value 1.01 | S. cerevisiae deletion strains, locus YNL233W, strain BNI4, stronger effect = lower value 0.999 | S. cerevisiae deletion strains, locus YNL250W, strain rad50, stronger effect = lower value 1 | S. cerevisiae deletion strains, locus YNL271C, strain bni1, stronger effect = lower value 0.998 | S. cerevisiae deletion strains, locus YNL298W, strain CLA4, stronger effect = lower value 0.994 | S. cerevisiae deletion strains, locus YNL307C, strain MCK1, stronger effect = lower value 0.976 | S. cerevisiae deletion strains, locus YNL322C, strain KRE1, stronger effect = lower value 1 | S. cerevisiae deletion strains, locus YNR052C, strain pop2, stronger effect = lower value 0.974 | S. cerevisiae deletion strains, locus YOL006C, strain TOP1, stronger effect = lower value 1.09 | S. cerevisiae deletion strains, locus YOL012C, strain htz1 0.811 | S. cerevisiae deletion strains, locus YOL147C, strain pex11, stronger effect = lower value 0.992 | S. cerevisiae deletion strains, locus YOR061W, strain CKA2, stronger effect = lower value 0.997 | S. cerevisiae deletion strains, locus YOR069W, strain VPS5, stronger effect = lower value 0.993 | S. cerevisiae deletion strains, locus YOR136W, strain idh2, stronger effect = lower value 0.992 | S. cerevisiae deletion strains, locus YOR144C, strain elg1, stronger effect = lower value 0.985 | S. cerevisiae deletion strains, locus YOR184W, strain ser1, stronger effect = lower value 0.973 | S. cerevisiae deletion strains, locus YOR316C, strain cot1, stronger effect = lower value 0.971 | S. cerevisiae deletion strains, locus YPL055C, strain LGE1, stronger effect = lower value 1.04 | S. cerevisiae deletion strains, locus YPL241C, strain CIN2, stronger effect = lower value 0.997 | S. cerevisiae deletion strains, locus YPR119W, strain clb2, stronger effect = lower value 0.998 | S. cerevisiae deletion strains, locus YPR141C, strain kar3, stronger effect = lower value 1 | S. cerevisiae deletion strains, locus YPR163C, strain tif3, stronger effect = lower value 0.991 | S. cerevisiae deletion strains, locus YPR167C, strain met16, stronger effect = lower value 0.992 | S. cerevisiae deletion strains, strain wtn01, stronger effect = lower value 0.988 | S. cerevisiae strains, strain wild type, stronger effect = lower value 1
